According to PMC10726135, “HNF4α isoforms regulate the circadian balance between carbohydrate and lipid metabolism in the liver”:
Whole data set: some 18,000 sequences, median “log2 normalized intensity” near 0.36, cut for the highest 2% near 7.3. Only a selection was taken, and the highest values are over-represented in it overall.

biological target: T1, HNF4alpha8 (COS-7 nuclear extract) (Homo sapiens, UniProt P41235-5 1-452); test: protein-binding microarray; COS-7 nuclear extract on double-stranded Agilent 4x180k PBM; binding buffer, salt, pH and temperature not given in the material; high values mean tight binding; conditions: chain copies: 2; label: 3' end of strand 1 on the slide; dsDNA, one strand shown
T1 sequence: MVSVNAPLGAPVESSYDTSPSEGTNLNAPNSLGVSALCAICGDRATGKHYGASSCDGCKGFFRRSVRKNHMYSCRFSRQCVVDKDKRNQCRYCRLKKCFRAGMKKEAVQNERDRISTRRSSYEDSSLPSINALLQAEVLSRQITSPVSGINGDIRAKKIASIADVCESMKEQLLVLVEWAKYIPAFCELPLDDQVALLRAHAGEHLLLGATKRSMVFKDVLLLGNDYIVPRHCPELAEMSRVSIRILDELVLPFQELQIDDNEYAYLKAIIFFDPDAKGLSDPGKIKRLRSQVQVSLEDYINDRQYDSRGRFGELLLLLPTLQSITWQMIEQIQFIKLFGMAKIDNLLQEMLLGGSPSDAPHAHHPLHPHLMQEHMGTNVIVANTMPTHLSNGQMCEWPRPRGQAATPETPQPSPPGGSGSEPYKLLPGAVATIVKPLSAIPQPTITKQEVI
Outline: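 The binding signal is Agilent software's gProcessedSignal after background correction and normalization. Arrays were a custom Agilent SurePrint G3 4x180k design of double-stranded ~60-nt oligonucleotides with ~44,000 test sequences in quadruplicate, probed with nuclear extracts of COS-7 cells transiently expressing a human HNF4α isoform. Scans were made at 2-µm resolution on an Agilent G2565CA scanner.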

| Sequence | binding signal |
| --- | --- |
| ATCTTTGACCTGGAGCATGACCCTTTGCAGGCCTAGGGAGATTAGAGTATCGGTCGA | 3.64 log2 normalized intensity |
| CTAAGCAGGCACATTCCAGGACCTTTGCTCGCCTAGGGAGATTAGAGTATCGGTCGA | 4.83 log2 normalized intensity |
| TCACAGTGCCTCTGCAAGTTGGCCTTACTAGCCTAGGGAGATTAGAGTATCGGTCGA | -0.0691 log2 normalized intensity |
| TCATTGATGAGTGACCTTTGACCTCAGAGAGCCTAGGGAGATTAGAGTATCGGTCGA | 10.5 log2 normalized intensity |
| ACTTTGGGGAAATGACCTTTGTCCAGCTGTGCCTAGGGAGATTAGAGTATCGGTCGA | 7.84 log2 normalized intensity |
| TCCTAGACCTTTGACCTTTATACCTGTACGGCCTAGGGAGATTAGAGTATCGGTCGA | 6.76 log2 normalized intensity |
| GGGGAGGGCAGGGTCAGAACCTGCCCATGAGCCTAGGGAGATTAGAGTATCGGTCGA | 0.0112 log2 normalized intensity |
| TCTCAGGTGAGCAGAGGGAGGACAAAGTTCGCCTAGGGAGATTAGAGTATCGGTCGA | 5.01 log2 normalized intensity |
| TGTCTACCCTTTTGCCCTTTGAGCTTCTGTGCCTAGGGAGATTAGAGTATCGGTCGA | 5.93 log2 normalized intensity |
| AAGATCATTCCAGGAATGTTCAAGAAGTTCGCCTAGGGAGATTAGAGTATCGGTCGA | 0.0918 log2 normalized intensity |
| CTAGTTAAGTCACTGGGCTGATGACCTTTGGCCTAGGGAGATTAGAGTATCGGTCGA | 6.81 log2 normalized intensity |
| ACCAAAACCAAGATAGTGACGGAGGTGACCGCCTAGGGAGATTAGAGTATCGGTCGA | 1.88 log2 normalized intensity |
| CTTGGCTGTGCTGCCCTTTGCCCTTTGGGAGCCTAGGGAGATTAGAGTATCGGTCGA | 7.91 log2 normalized intensity |
| GGACTTTGGTCTCATGGGCCTAAACATTCCGCCTAGGGAGATTAGAGTATCGGTCGA | 5.24 log2 normalized intensity |
| CATAGCAAGAGTGACCTTTGCTCCAGTTCCGCCTAGGGAGATTAGAGTATCGGTCGA | 8.19 log2 normalized intensity |
| GGACTTCGAATGGTATGCTAGAGTACTTGGGCCTAGGGAGATTAGAGTATCGGTCGA | 1.51 log2 normalized intensity |
| CAGAGCTGTCGTCCCAGGGCAAAGGTCACCGCCTAGGGAGATTAGAGTATCGGTCGA | 8.47 log2 normalized intensity |
| TCTTTTTAATCAATAATCTTTGCCCTTGAAGCCTAGGGAGATTAGAGTATCGGTCGA | 3.49 log2 normalized intensity |
| GATTGACTCAGGCATTCTGACCTTTGTCTCGCCTAGGGAGATTAGAGTATCGGTCGA | 7.94 log2 normalized intensity |
| ATGGCCAGCCTTTGGACTTTGAACTGCAACGCCTAGGGAGATTAGAGTATCGGTCGA | 10.1 log2 normalized intensity |

| Sequence | binding signal |
| --- | --- |
| CCTGTCCAAAGGTCATCTGTCACTCTAGATGCCTAGGGAGATTAGAGTATCGGTCGA | 6.02 log2 normalized intensity |
| GTCTGTTGACCTTTGGCCAAGGGCAGTGTTGCCTAGGGAGATTAGAGTATCGGTCGA | 7.73 log2 normalized intensity |
| TTTGGGGGTTGGTATTACAAAGCAATCTACGCCTAGGGAGATTAGAGTATCGGTCGA | 0.18 log2 normalized intensity |
| TACGTGACCTACTTAGTCTCCAGCCCCCAGGCCTAGGGAGATTAGAGTATCGGTCGA | 4.08 log2 normalized intensity |
| AAACTTCCACTAACTTGAGTGTGCACCCTGGCCTAGGGAGATTAGAGTATCGGTCGA | 1.93 log2 normalized intensity |
| AGATGGTCAAAGGTTGATGGTATGTTTCAGGCCTAGGGAGATTAGAGTATCGGTCGA | 3.86 log2 normalized intensity |
| TGCACTTTGCCCTCTCTTCAGCACCTTTTAGCCTAGGGAGATTAGAGTATCGGTCGA | 5.26 log2 normalized intensity |
| TTTTTGGCCTTTACCCCTTGAGTTTGAACTGCCTAGGGAGATTAGAGTATCGGTCGA | 4.12 log2 normalized intensity |
| CCGTTAGCCAATATTTGCAAGGCTGTTGGCGCCTAGGGAGATTAGAGTATCGGTCGA | -0.823 log2 normalized intensity |
| ATCACATTCTAATCCTCTGGTCTTTGCCCCGCCTAGGGAGATTAGAGTATCGGTCGA | 5 log2 normalized intensity |
| CTTTGAAATGTCCTGAGTGATTGTAGTGTCGCCTAGGGAGATTAGAGTATCGGTCGA | 1.86 log2 normalized intensity |
| TCTGCAGCAGATGGCCAGCCTTTGGACTTTGCCTAGGGAGATTAGAGTATCGGTCGA | 8.08 log2 normalized intensity |
| ATGGGACCTTTGCCCTTCTTGTTAACCTCCGCCTAGGGAGATTAGAGTATCGGTCGA | 4.54 log2 normalized intensity |
| CCCTGACCAAGGGTCATGCTGGTCTCCTTGGCCTAGGGAGATTAGAGTATCGGTCGA | 2.46 log2 normalized intensity |
| CCTACCAGTATGCAATGTTAGTCTGGGAAAGCCTAGGGAGATTAGAGTATCGGTCGA | -0.0207 log2 normalized intensity |
| CACATTCCTAGACCTTTGACCTTTATACCTGCCTAGGGAGATTAGAGTATCGGTCGA | 8.55 log2 normalized intensity |
| CAGGACTGCGTAACTTACAGTGCACTTTGAGCCTAGGGAGATTAGAGTATCGGTCGA | 5.6 log2 normalized intensity |
| TCAAGCTCAATGCAACCAGTTGGTGGGTCAGCCTAGGGAGATTAGAGTATCGGTCGA | 1.44 log2 normalized intensity |
| TATTAGGCAAAAGAGATAGCGAGAAGGCAGGCCTAGGGAGATTAGAGTATCGGTCGA | -0.999 log2 normalized intensity |
| AGCCTACCCACCCACACCTCCCCTTTGTTTGCCTAGGGAGATTAGAGTATCGGTCGA | 3.22 log2 normalized intensity |

| Sequence | binding signal |
| --- | --- |
| CACTTCTGAAAAAAATATTGAACAAAGATTGCCTAGGGAGATTAGAGTATCGGTCGA | 0.276 log2 normalized intensity |
| AAGAGCTGAGGAAGTGCTGACCTTTGGTCTGCCTAGGGAGATTAGAGTATCGGTCGA | 7.88 log2 normalized intensity |
| CCTCTCAGGAATGTGGATGCTAAAAGTGAAGCCTAGGGAGATTAGAGTATCGGTCGA | -0.262 log2 normalized intensity |
| GATTTTCAGGTTCCCCAGTGAGGATGTGTGGCCTAGGGAGATTAGAGTATCGGTCGA | 1.53 log2 normalized intensity |
| TCTTGTCCTTCCCCTTTTGTGTTTGTCCCTGCCTAGGGAGATTAGAGTATCGGTCGA | 3.03 log2 normalized intensity |
| AACATGTAAATATGACCTTTGCTTTTCAAGGCCTAGGGAGATTAGAGTATCGGTCGA | 5.13 log2 normalized intensity |
| GCCAGCCAGGGCCACCCATCAGTGGACTTTGCCTAGGGAGATTAGAGTATCGGTCGA | 7.34 log2 normalized intensity |
| TAAACCTGTTTGGTATCTACTCGGCAAAACGCCTAGGGAGATTAGAGTATCGGTCGA | 1.28 log2 normalized intensity |
| CCTCCATTAACTAACCTTTGAACCAGATGGGCCTAGGGAGATTAGAGTATCGGTCGA | 5.69 log2 normalized intensity |
| ACTTTGGAACTCAGTTAATGTACAGAGTATGCCTAGGGAGATTAGAGTATCGGTCGA | 0.96 log2 normalized intensity |
| CCTATGGTCTGTTCACTTGCCAAGCCTAGTGCCTAGGGAGATTAGAGTATCGGTCGA | -0.838 log2 normalized intensity |
| ATAGCTGCCTGTGTGTTCTGCTATTCATTAGCCTAGGGAGATTAGAGTATCGGTCGA | 0.562 log2 normalized intensity |
| ATAGCAAACACGATTGGATGGAAGGTCCTTGCCTAGGGAGATTAGAGTATCGGTCGA | 0.748 log2 normalized intensity |
| ACTAAAGGTTAAACATGTACTCTGTACTCCGCCTAGGGAGATTAGAGTATCGGTCGA | 3.43 log2 normalized intensity |
| ATCCTGCAGTTCCTGATCTTTGACCTGGAGGCCTAGGGAGATTAGAGTATCGGTCGA | 6.23 log2 normalized intensity |
| GGTTGTAAAATGAGGTCAGCATGGTGGGAGGCCTAGGGAGATTAGAGTATCGGTCGA | 1.04 log2 normalized intensity |
| CTTCCAAGGCTGCAAGCAAACCTGCCCTTTGCCTAGGGAGATTAGAGTATCGGTCGA | 4.57 log2 normalized intensity |
| CACTTACAAGTGTACAAAGGTCACTTCTGTGCCTAGGGAGATTAGAGTATCGGTCGA | 7.03 log2 normalized intensity |
